Bioassay records deposited in PubChem BioAssay by several laboratories.
CYP2C9 act – human CYP2C9 activators, primary screen, biochemical, luminescence | recombinant CYP2C9, luciferin-H conversion; hits give high values; factor 1 = untreated enzyme, 0 = blocked | 96,000 tested, 1.4% active | activation factor at 5 µM;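 active = activation factor of 2 or more for CYP2C9 at a 5 µM dose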
Target sequence (P11712 whole entry, looked up): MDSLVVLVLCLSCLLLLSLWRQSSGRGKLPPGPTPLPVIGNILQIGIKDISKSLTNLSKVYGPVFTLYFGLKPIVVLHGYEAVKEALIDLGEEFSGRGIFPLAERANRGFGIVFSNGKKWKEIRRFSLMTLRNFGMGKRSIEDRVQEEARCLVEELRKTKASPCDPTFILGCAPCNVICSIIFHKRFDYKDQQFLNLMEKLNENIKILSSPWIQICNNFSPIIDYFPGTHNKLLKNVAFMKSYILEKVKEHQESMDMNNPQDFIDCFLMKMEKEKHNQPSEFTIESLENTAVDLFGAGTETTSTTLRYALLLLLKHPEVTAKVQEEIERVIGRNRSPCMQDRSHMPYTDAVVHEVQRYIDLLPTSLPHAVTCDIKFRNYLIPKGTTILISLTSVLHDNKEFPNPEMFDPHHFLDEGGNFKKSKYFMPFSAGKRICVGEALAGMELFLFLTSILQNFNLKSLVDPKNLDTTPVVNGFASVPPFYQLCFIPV
CYP2C19 inh – blockers of cytochrome P450 2C19 activity – biochemical, luminescence, ADME assay, primary screen; AID 778, 2007; P33261; inhibition, % at 5 µM; CYP2C19 Supersomes, luciferin-H EGE luminescence, 30 min; 96,000 tested, 21% active;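 active = CYP2C19 inhibition above a set limit at 5 µM in the primary screen, cut at about 50% in these data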
CYP2C19 activ – human CYP2C19 activators, primary screen, biochemical, luminescence; Cytochrome P450 2C19 (Homo sapiens), P33261; recombinant CYP2C19, luciferin-H EGE luminescence; hits give high values; 0 = fully inhibited enzyme, 1 = untreated enzyme; activation factor at 5 µM; 96,000 tested, under 10 active;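 active = activation factor of at least 2 at 5 µM in the primary screen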
CYP2C9 inhib – blockers of cytochrome P450 2C9 activity – biochemical, luminescence, ADME assay, primary screen; CYP2C9 Supersomes, luciferin-H conversion; inhibition, % at 5 µM; 96,000 tested, 20% active; AID 777, 2007;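 active = blocking of liver enzyme CYP2C9 beyond about 50% at 5 µM, limit read from the data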
sEH inhibitor – soluble epoxide hydrolase inhibitors, primary screen, biochemical, human sEH; Bifunctional epoxide hydrolase 2 (Homo sapiens), P34913; recombinant human sEH enzymatic activity assay; inhibition, % at 2 µM; 91,000 tested, 0.34% active; in the data active = inhibition above about 80%
sEH activator – soluble epoxide hydrolase activators, primary screen, biochemical, human sEH; Bifunctional epoxide hydrolase 2 (Homo sapiens), P34913; purified human sEH enzymatic activity, activator screen; activation, % at 2 µM; 91,000 tested, 0.04% active; in the data active = activation above about 37%
Each line names hits and unclear results; the compound was inactive in the other large screens. A selection: hits, their analogues and other compounds. The true share with any hit is near 27%.

O=C(OC(C(=O)NCc1ccc2c(c1)OCO2)c1ccccc1F)c1ccco1 (stereo unspecified)	CYP2C9 inhib 67
CCN(CC)S(=O)(=O)c1ccc2[nH]cc(C(=O)NCCCN3CCCCC3C)c(=O)c2c1 (stereo unspecified)	none
COc1ccc(C(=O)CC(Nc2ccc([N+](=O)[O-])cc2)c2ccc(OC)cc2)cc1 (stereo unspecified)	CYP2C9 inhib 68.2
COc1ccc(C2N=C(Nc3ccc(C)cc3)Nc3nc(C)cc(=O)n32)cc1 (stereo unspecified)	none
CCOC(=O)Cn1c(=O)oc2cc(S(=O)(=O)Nc3cc(OCC)ccc3OCC)ccc21	CYP2C19 inh 73, CYP2C9 inhib 74
CCOc1ccc(NC(=O)CN2C(=O)C3CCCN3C2=O)cc1 (stereo unspecified)	none
CCCn1nc(Oc2nc(NCC)nc(NC(C)C)n2)ccc1=O	none
Cc1c2cccn2cc[n+]1C	none
O=S(=O)(N[C@@H]1C[C@H]2CC[C@@H]1C2)c1cccs1	none (no result: sEH inhibitor, sEH activator)
COc1cc(-c2nnc(Sc3ccc(C(F)(F)F)cc3[N+](=O)[O-])o2)cc(OC)c1OC	none
CCc1ccccc1NC(=O)CC1S/C(=N\c2nccs2)N(CC)C1=O (stereo unspecified)	CYP2C19 inh 96, CYP2C9 inhib 97 (no result: sEH inhibitor, sEH activator)
CCOc1ccccc1N1CCN(Cc2ccc(OC)c(OC)c2)CC1	none (no result: sEH inhibitor, sEH activator)
O=C(NCC1c2ccccc2CCN1C(=O)CN1C(=O)c2ccccc2C1=O)C1CCCCC1 (stereo unspecified)	CYP2C9 inhib 72
Cc1ccc(C)c(N(CC(=O)N/N=C/c2ccc(-c3ccc([N+](=O)[O-])cc3)o2)S(=O)(=O)c2ccccc2)c1	CYP2C9 inhib 61
O=C(O)CCC(=O)Nc1nc2nc(-c3ccccc3)cc(-c3ccccc3)n2n1	none
COc1ccc(-c2nc(CSCC(=O)N3CCc4ccccc43)c(C)o2)cc1OC	none
CCOC(=O)c1c(-c2ccccc2)nnn1-c1nc(OCC)nc(N2CCCCC2)n1	CYP2C19 inh 88, CYP2C9 inhib 60 (no result: sEH inhibitor, sEH activator)
CCCN(CCC)C(=O)c1ccc2c(c1)N(Cc1ccccc1)C(=O)CS2=O (stereo unspecified)	CYP2C9 inhib 86.1 (no result: sEH inhibitor, sEH activator)
Cc1cc(-n2c(C)cc(C(=O)CN3C(=O)NC4(CCCCCC4)C3=O)c2C)no1	none (no result: sEH inhibitor, sEH activator)
O=C(CCN1C(=O)COc2ccccc21)NCCN1CCN(c2ccccc2F)CC1	none
CCc1cccc(NC(=O)C2CCCC2)c1	none
CCNS(=O)(=O)c1ccc(NC(=O)Cc2ccc(F)cc2)cc1	none
O=C(Nc1ccc2c(c1)OCO2)c1ccc2nc[nH]c2c1	CYP2C19 inh 80, CYP2C9 inhib 56
CC(C)C(C)(C#N)NC(=O)CSc1nc2scc(-c3ccco3)c2c(=O)n1-c1ccccc1 (stereo unspecified)	CYP2C9 inhib 55
COc1ccc(C)cc1NC(=O)CSc1nnc(COc2ccccc2)n1Cc1ccco1	CYP2C19 inh 87
O=C(NC1CCCCC1)c1ccc(S(=O)(=O)NCc2cccnc2)cc1	none (no result: sEH inhibitor, sEH activator)
COc1ccccc1CC(=O)N1CCCc2ccccc21	CYP2C9 act 2.6, CYP2C19 inh 67
CC(C)(C)NC(=O)C(c1ccccc1F)N(Cc1ccco1)C(=O)c1csnn1 (stereo unspecified)	none
O=S(=O)(NC1CCCCC1NS(=O)(=O)c1ccc(F)cc1)c1ccc(F)cc1 (stereo unspecified)	CYP2C19 inh 62, CYP2C9 inhib 87
O=C(CSc1ccc(Cl)cc1)Nn1cnnc1	CYP2C19 inh 87, CYP2C9 inhib 82
COc1ccc(N2C(=O)CC(N3CCN(S(=O)(=O)c4c(F)cccc4F)CC3)C2=O)cc1OC (stereo unspecified)	none
CCOC(=O)Cn1nnnc1CN(Cc1cccs1)Cc1cc2cc(C)ccc2[nH]c1=O	CYP2C19 inh 65
COCCOC(=O)c1[nH]c2c(c1C)C(=O)CC(c1ccccc1)C2 (stereo unspecified)	none (no result: CYP2C9 act, CYP2C19 inh, CYP2C19 activ, CYP2C9 inhib)
CC(C)CC(=O)NC(NC(=S)Nc1sc2c(c1C#N)CCCC2)C(Cl)(Cl)Cl (stereo unspecified)	CYP2C19 inh 52.8, CYP2C9 inhib 100.0
N=C1C(c2nc3ccccc3s2)=C(O)CN1CCCO	none
COc1ccc(Nc2nc3ccccc3nc2NS(=O)(=O)c2cccs2)cc1	CYP2C9 inhib 87.5
Cc1cc(=O)[nH]c(N2CCc3ccccc3C2)n1	none
Sc1oc(-c2ccccc2)cc1C=Nc1ccccc1	none
